# From PubChem BioAssay (EPA / NIEHS)
# Records with an inconclusive call do not appear. Activity calls are given as the source filed them. Rule for the calls: active = hit-call score of the fitted dose curve at least 0.9, where 1 is the maximum; inconclusive = response in the unintended direction; inactive = score below 0.9.
# Experiments:
# [1] = target: rat Gamma-Aminobutyric Acid Type B Receptor (GABBR), Gabbr1 (gene 81657) (UniProt Q9Z0U4); experiment: NVS_GPCR_rGABBR: NovaScreen (NVS) G Protein-Coupled Receptor Assay for rat Gamma-Aminobutyric Acid Type B Receptor (GABBR) (AID 2283301)
# Summary of the method: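 Rat cortical membrane preparation, competitive radioligand binding for 1 h with filtration and scintillation readout. Actives from duplicate single-point 25 uM screening proceeded to concentration series with 50 uM top concentration.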
# [2] = target: rat Histamine Receptor (H3), Hrh3 (gene 85268) (UniProt Q9QYN8); experiment: NVS_GPCR_rH3: NovaScreen (NVS) G Protein-Coupled Receptor Assay for rat Histamine Receptor (H3) (AID 2283303)
# Summary of the method: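 Filter-binding radioligand competition on rat forebrain membranes, 1 h incubation; compounds screened at 25 µM in duplicate and followed in concentration series to 50 µM, loss of bound signal vs DMSO.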
# [3] = target: rat Vasopressin 1 Receptor (V1), Avpr1a (gene 25107) (UniProt P30560); experiment: NVS_GPCR_rV1: NovaScreen (NVS) G Protein-Coupled Receptor Assay for rat Vasopressin 1 Receptor (V1) (AID 2283316)
# Summary of the method: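 Concentration-response up to 50 uM for chemicals passing a threshold such as 30% inhibition in an initial duplicate 25 uM screen. Displacement of radioligand from rat liver membranes measured after 1.5 h by filtration and scintillation.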
# [4] = target: Metabotropic glutamate receptor 1 (Rattus norvegicus) (UniProt P23385); experiment: NVS_GPCR_rmMGluR1: NovaScreen (NVS) G Protein-Coupled Receptor Assay for rat Glutamate Metabotropic Receptor 1 (MGluR1) (AID 2283305)
# Summary of the method: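 Binding to native receptor from rat cerebellum extract, measured as displacement of a radioligand (scintillation counting, filter separation) after 1 hour. Compounds tested at 25 uM in duplicate, then titrated to a 50 uM maximum.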
# [5] = target: Voltage-dependent N-type calcium channel subunit alpha-1B (Rattus norvegicus) (UniProt Q02294); experiment: NVS_IC_rCaChN: NovaScreen (NVS) Ion Channel Assay for rat Calcium Channel, Type N (CaChN) (AID 2283317)
# [6] = target: bovine Gamma-Aminobutyric Acid Type A Receptor BDZ, alpha 5 site (GABARa5), GABRA5 (gene 523515) (UniProt Q08E50); experiment: NVS_LGIC_bGABARa5: NovaScreen (NVS) Ligand-Gated Ion Channel Assay for bovine Gamma-Aminobutyric Acid Type A Receptor BDZ, alpha 5 site (GABARa5) (AID 2283323)
# Summary of the method: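 Tested first in duplicate at a single 25 uM, with hits re-run in concentration series to a 50 uM maximum. Bovine hippocampal membranes; specific radioligand displacement measured by filter scintillation counting 1 hr post-dose.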
# [7] = target: rat Opioid Receptor, Non-selective Sodium (Na+) Binding, Oprm1 (gene 25601) (UniProt P33535); experiment: NVS_GPCR_rOpiate_NonSelectiveNa: NovaScreen (NVS) G Protein-Coupled Receptor Assay for rat Opioid Receptor, Non-selective Sodium (Na+) Binding (AID 2283311)
# Summary of the method: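 Filtration radioligand binding on rat forebrain membrane preparations, read 1.5 h after dosing. Single-concentration 25 µM primary screen in duplicate, followed by singleton concentration series to 50 µM max for actives; DMSO baseline.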
# [8] = target: human Neonicotinoid receptor (NNR), CHRNA2 (gene 1135) (UniProt Q15822); experiment: NVS_LGIC_hNNR_NBungSens: NovaScreen (NVS) Ligand-Gated Ion Channel Assay for human Neonicotinoid receptor (NNR) (AID 2283313)
# Summary of the method: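 Compounds first screened in duplicate at 25 uM, then actives re-tested in single-replicate dose series up to 50 uM. Binding measured as displacement of specific radioligand from neuroblastoma membrane receptors after 2 h, scintillation read on filters.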
# [9] = target: rat Glutamate, AMPA Site (AMPA), Gria1 (gene 50592) (UniProt P19490); experiment: NVS_LGIC_rAMPA: NovaScreen (NVS) Ligand-Gated Ion Channel Assay for rat Glutamate, AMPA Site (AMPA) (AID 2283324)
# Summary of the method: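 Screening at 25 uM in duplicate preceded concentration series reaching 50 uM for qualifying compounds. Radioligand displacement on rat forebrain membranes, 1 h, filter-based scintillation readout; reduced binding relative to DMSO.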
# [10] = target: rat Neonicotinoid receptor (NNR), Chrna7 (gene 25302) (UniProt Q05941); experiment: NVS_LGIC_rNNR_BungSens: NovaScreen (NVS) Ligand-Gated Ion Channel Assay for rat Neonicotinoid receptor (NNR) (AID 2283315)
# Summary of the method: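 Rat cortical membrane preparation incubated 2.5 h with tritiated or iodinated radioligand and test chemical. Bound radioactivity was filtered and counted by scintillation, and displacement was analysed against DMSO.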
# [11] = target: rat Opioid Receptor, Non-selective Binding, Oprm1 (gene 25601) (UniProt P33535); experiment: NVS_GPCR_rOpiate_NonSelective: NovaScreen (NVS) G Protein-Coupled Receptor Assay for rat Opioid Receptor, Non-selective Binding (AID 2283318)
# Summary of the method: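 Filter-based radioligand displacement using rat forebrain membrane preparations, measured 1.5 h post-dosing. Single-concentration duplicate screen at 25 uM, follow-up in concentration series; activity taken as signal loss relative to DMSO.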
# rat Opioid Receptor, Non-selective Binding, Oprm1 (gene 25601), sequence (P33535 whole entry, looked up): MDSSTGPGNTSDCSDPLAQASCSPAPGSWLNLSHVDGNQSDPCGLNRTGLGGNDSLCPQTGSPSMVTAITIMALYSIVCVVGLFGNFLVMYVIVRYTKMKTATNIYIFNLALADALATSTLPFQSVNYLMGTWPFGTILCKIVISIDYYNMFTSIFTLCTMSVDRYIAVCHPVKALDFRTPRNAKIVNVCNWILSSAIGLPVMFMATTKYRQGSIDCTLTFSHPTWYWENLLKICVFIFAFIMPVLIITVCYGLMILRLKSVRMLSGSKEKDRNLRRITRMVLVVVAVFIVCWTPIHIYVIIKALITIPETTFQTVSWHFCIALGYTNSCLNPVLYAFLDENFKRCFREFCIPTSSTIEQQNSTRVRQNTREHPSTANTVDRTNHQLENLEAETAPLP
# rat Vasopressin 1 Receptor (V1), Avpr1a (gene 25107), sequence (P30560 whole entry, looked up): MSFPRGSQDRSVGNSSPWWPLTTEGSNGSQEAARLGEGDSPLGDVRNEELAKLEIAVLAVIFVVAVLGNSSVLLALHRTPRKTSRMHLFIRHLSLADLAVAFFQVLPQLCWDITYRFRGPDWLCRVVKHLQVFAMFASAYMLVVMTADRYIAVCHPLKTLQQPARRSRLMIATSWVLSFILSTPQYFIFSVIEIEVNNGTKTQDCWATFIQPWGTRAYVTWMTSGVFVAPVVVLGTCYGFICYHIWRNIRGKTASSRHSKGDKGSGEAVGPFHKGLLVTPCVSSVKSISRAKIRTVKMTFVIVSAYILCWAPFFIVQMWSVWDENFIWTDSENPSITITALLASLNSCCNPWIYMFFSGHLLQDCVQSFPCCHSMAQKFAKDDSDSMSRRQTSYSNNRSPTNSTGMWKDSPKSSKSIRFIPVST
# rat Neonicotinoid receptor (NNR), Chrna7 (gene 25302), sequence (Q05941 whole entry, looked up): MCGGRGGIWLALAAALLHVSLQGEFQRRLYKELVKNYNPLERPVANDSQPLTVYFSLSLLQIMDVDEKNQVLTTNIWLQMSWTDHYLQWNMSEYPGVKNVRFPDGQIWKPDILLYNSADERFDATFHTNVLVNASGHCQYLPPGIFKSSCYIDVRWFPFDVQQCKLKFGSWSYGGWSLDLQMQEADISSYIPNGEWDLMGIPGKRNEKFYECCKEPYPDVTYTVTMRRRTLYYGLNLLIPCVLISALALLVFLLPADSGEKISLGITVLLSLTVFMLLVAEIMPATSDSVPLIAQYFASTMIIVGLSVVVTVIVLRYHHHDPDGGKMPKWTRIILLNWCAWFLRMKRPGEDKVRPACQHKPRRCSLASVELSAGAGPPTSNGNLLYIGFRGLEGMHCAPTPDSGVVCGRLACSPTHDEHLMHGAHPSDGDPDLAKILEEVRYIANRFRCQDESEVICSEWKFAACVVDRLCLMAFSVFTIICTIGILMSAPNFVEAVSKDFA
# rat Glutamate, AMPA Site (AMPA), Gria1 (gene 50592), sequence (P19490 whole entry, looked up): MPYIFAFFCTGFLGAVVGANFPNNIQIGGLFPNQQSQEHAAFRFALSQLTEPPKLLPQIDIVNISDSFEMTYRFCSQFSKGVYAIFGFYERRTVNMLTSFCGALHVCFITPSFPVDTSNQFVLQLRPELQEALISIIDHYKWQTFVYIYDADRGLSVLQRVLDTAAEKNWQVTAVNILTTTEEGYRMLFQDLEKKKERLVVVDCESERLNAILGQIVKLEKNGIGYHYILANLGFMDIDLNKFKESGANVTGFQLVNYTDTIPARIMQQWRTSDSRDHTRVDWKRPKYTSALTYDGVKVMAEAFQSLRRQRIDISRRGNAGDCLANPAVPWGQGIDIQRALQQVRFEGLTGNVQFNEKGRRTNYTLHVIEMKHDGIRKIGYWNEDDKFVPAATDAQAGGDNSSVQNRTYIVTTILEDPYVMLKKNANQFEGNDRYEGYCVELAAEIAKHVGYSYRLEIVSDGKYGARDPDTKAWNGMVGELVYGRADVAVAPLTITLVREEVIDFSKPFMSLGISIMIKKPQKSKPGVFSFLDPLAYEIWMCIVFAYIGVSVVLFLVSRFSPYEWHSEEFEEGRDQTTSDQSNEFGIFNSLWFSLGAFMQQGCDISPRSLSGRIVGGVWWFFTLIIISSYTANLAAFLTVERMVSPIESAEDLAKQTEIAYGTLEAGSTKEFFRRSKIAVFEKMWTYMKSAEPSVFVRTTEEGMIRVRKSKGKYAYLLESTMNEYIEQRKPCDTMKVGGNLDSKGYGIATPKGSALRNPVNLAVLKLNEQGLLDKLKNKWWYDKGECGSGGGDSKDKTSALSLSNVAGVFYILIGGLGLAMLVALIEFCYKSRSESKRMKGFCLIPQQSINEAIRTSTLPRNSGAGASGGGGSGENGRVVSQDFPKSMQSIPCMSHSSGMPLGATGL
# rat Gamma-Aminobutyric Acid Type B Receptor (GABBR), Gabbr1 (gene 81657), sequence (Q9Z0U4 whole entry, looked up): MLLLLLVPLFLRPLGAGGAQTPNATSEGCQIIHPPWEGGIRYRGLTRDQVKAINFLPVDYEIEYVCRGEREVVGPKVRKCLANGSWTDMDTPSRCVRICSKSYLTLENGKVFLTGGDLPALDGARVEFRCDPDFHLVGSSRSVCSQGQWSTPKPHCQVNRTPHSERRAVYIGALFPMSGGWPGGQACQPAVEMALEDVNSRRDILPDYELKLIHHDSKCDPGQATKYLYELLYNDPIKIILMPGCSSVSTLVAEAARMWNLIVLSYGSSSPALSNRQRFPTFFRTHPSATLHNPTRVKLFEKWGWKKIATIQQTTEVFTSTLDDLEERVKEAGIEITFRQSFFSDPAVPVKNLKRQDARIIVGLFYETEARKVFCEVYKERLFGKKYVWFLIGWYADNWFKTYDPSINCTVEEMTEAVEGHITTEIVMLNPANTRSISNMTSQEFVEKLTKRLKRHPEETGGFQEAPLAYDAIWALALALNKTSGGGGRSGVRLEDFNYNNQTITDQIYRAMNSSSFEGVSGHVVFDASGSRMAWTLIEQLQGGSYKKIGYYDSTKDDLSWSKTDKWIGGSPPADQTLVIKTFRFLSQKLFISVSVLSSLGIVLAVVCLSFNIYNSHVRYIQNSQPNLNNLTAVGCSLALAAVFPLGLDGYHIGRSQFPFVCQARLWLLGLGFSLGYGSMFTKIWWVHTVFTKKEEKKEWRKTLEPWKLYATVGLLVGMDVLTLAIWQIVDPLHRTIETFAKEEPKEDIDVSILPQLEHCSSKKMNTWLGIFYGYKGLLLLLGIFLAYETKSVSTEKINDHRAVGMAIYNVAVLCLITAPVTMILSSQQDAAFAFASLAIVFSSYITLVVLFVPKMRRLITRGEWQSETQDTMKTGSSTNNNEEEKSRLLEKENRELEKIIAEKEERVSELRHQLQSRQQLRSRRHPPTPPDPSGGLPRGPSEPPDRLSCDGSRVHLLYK
# bovine Gamma-Aminobutyric Acid Type A Receptor BDZ, alpha 5 site (GABARa5), GABRA5 (gene 523515), sequence (Q08E50 whole entry, looked up): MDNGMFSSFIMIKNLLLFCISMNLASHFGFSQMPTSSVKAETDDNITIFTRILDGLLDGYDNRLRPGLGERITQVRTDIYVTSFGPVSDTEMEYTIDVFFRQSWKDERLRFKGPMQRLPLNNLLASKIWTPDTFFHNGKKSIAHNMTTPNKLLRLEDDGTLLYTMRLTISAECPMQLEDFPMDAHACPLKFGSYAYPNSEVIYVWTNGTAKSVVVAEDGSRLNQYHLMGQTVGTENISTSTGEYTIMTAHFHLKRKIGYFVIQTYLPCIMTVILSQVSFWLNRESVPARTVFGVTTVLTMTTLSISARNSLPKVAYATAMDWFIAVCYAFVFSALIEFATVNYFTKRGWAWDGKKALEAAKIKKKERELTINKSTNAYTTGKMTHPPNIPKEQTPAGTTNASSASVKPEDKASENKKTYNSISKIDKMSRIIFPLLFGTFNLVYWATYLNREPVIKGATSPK
# rat Histamine Receptor (H3), Hrh3 (gene 85268), sequence (Q9QYN8 whole entry, looked up): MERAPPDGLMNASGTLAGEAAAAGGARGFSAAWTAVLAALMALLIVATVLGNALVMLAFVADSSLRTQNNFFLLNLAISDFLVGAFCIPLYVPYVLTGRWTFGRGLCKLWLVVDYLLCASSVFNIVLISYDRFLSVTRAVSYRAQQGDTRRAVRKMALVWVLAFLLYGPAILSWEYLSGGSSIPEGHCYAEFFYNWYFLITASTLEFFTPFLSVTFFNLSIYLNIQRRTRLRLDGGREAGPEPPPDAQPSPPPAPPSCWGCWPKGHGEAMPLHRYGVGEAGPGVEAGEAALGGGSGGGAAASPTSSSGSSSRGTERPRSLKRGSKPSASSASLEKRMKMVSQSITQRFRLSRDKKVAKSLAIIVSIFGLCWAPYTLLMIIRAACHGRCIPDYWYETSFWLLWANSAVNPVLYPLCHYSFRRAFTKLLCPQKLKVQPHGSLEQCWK
# rat Opioid Receptor, Non-selective Sodium (Na+) Binding, Oprm1 (gene 25601), sequence (P33535 whole entry, looked up): as the sequence (P33535 whole entry, looked up) above
# human Neonicotinoid receptor (NNR), CHRNA2 (gene 1135), sequence (Q15822 whole entry, looked up): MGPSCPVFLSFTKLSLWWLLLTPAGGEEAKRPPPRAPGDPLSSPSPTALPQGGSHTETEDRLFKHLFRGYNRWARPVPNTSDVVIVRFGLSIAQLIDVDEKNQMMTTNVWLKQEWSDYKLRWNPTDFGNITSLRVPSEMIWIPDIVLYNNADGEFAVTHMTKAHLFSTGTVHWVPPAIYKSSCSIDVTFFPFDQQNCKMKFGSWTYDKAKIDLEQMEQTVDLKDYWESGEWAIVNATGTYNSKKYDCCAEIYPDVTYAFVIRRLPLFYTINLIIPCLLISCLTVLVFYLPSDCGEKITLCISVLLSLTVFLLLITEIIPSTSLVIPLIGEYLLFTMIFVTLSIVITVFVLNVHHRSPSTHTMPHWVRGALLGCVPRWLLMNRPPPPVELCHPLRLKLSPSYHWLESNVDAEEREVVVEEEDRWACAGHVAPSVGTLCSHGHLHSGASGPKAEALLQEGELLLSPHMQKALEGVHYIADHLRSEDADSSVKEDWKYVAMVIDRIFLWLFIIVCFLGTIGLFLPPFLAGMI
smiles,measurement,setting,value
COP(=O)(NC(C)=O)SC (stereo not drawn),outcome,[1],inactive
Cc1cc(C2CC2)nc(Nc2ccccc2)n1,outcome,[1],inactive
COP(=O)(OC)OC(Br)C(Cl)(Cl)Br (stereo not drawn),AC50,[2],5.79 µM (active)
N#CSCSC#N,AC50,[2],9.77 µM (active)
same,AC50,[3],2.01 µM (active)
CC[C@H](C)[C@H]1O[C@]2(C=C[C@@H]1C)C[C@@H]1C[C@@H](C/C=C(\C)[C@@H](O[C@H]3C[C@H](OC)[C@@H](O[C@H]4C[C@H](OC)[C@@H](NC)[C@H](C)O4)[C@H](C)O3)[C@@H](C)/C=C/C=C3\CO[C@@H]4[C@H](O)C(C)=C[C@@H](C(=O)O1)[C@]34O)O2,AC50,[4],12.7 µM (active)
same,outcome,[5],inactive
same,AC50,[6],1.56 µM (active)
COc1ccc(C(=CC(=O)N2CCOCC2)c2ccc(Cl)cc2)cc1OC,outcome,[7],inactive
same,AC50,[3],6.22 µM (active)
S=C1NCCN1,outcome,[8],inactive
same,outcome,[9],inactive
CCOP(=O)(OCC)Oc1cc(C)nc(C(C)C)n1,outcome,[10],inactive
CCCCSP(=O)(SCCCC)SCCCC,outcome,[5],inactive
CC1=NNC(=O)N(/N=C/c2cccnc2)C1,outcome,[6],inactive
CC(C)=CC1C(C(=O)OCN2C(=O)C3=C(CCCC3)C2=O)C1(C)C (stereo not drawn),outcome,[9],inactive
CCc1cccc(C)c1N(C(=O)CCl)C(C)COC (stereo not drawn),AC50,[7],12.4 µM (active)
same,AC50,[11],14.7 µM (active)
COc1cccc(C(=O)NN(C(=O)c2cc(C)cc(C)c2)C(C)(C)C)c1C,AC50,[3],0.491 µM (active)
CCCOc1nn(C(=O)NS(=O)(=O)c2ccccc2C(=O)OC)c(=O)n1C,outcome,[10],inactive
CCOP(=S)(OCC)Oc1ccc2c(C)c(Cl)c(=O)oc2c1,outcome,[11],inactive
CCc1cccc(CC)c1N(COC)C(=O)CCl,outcome,[11],inactive
Cc1ccn2nc(S(=O)(=O)Nc3c(F)cccc3F)nc2n1,outcome,[10],inactive
